Screening results as filed in PubChem.
S1P3 antag – S1P3 (human) receptor antagonism; CHO S1P3 NFAT-BLA reporter, FRET fluorescence, antagonist mode; Q99500; hit rate 0.27% among 170,000; inhibition, % at 4.98 µM;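 active = inhibition above the plate cutoff, the mean inhibition of test wells on that plate plus 3 SD, cut at about 28% in these data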;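 also: cells challenged with S1P at its EC80 of 0.8 µM; blue over green emission ratio from cleaved BLA substrate after 4 h stimulation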
S1P4 ag – agonists of human S1P4 receptor | O95977 | S1P4-expressing cell line, agonist reporter assay | activation, % at 4.98 µM | hit rate 0.35% among 220,000 | AID 1509; in the data active = activation above about 11%
Cl transport mod – KCC2 (human) Cl- transport modulation; KCC2 cells, thallium flux FluoZin-2 fluorescence; B-score of Tl+ flux slope (higher = more flux/activation; lower = inhibition) at 10 µM; hit rate 2.2% among 190,000; AID 1456;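 active = thallium flux slope and its plate-corrected score both differing from the plate sample mean at a set confidence after two filtering rounds, in either direction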;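 also: slope of fluorescence scaled to starting intensity during 10 to 20 s after thallium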
S1P4 antagonist – blocks the human S1P4 receptor; S1P4-expressing cells, antagonist mode, reporter read-out; inhibition, % at 4.98 µM; hit rate 0.26% among 220,000; AID 1510; O95977; in the data active = inhibition above about 29%
RAM network inh – inhibitors of the yeast RAM network; hit rate 1.8% among 190,000; S. cerevisiae dse1pr::URA3 reporter, 5-FOA growth OD615, 2 d; analog-sensitive cbk1-as2 kinase mutant strain; inhibition, % at 50 µM;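 active = inhibition above a set limit, 3 SD over mean compound inhibition, cut at about 8.4% in these data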;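 also: inhibition rescues growth on 5-FOA so higher OD means more RAM inhibition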
ROMK mod – modulates human ROMK potassium channel activity. P48048. Tet-inducible ROMK, thallium flux fluorescence; actives lie on both sides. B-score at 10 µM. hit rate 2% among 130,000. AID 1918;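 active = signal ratio slope over the read window, or its plate-corrected B-score, at least 3 SD from the plate mean, either direction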;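 also: B-score of the F/F0 ratio slope over 7 to 12 s after thallium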
Target sequence (P48048 whole entry, looked up): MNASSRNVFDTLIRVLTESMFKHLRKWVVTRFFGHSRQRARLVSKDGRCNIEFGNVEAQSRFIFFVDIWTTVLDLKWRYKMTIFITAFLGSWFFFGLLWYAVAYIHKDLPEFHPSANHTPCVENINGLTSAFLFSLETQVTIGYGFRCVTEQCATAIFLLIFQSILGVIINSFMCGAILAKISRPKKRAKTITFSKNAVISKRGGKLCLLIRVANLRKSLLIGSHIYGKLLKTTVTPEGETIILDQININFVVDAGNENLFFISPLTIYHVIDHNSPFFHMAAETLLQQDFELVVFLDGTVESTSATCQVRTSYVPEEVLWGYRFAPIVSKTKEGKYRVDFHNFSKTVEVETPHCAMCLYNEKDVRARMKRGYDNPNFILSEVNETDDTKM
RAM efflux-def – restores 5-FOA growth of efflux-deficient yeast; shares compounds with RAM network inh; S. cerevisiae efflux-deficient reporter strain, 5-FOA growth OD615, 2 days; max inhibition, %; 1,200 tested, under 10 active; AID 1305; call rule not given here
KCC2 secondary – confirmation of human KCC2 transport modulators | hit rate 15% among 3,700 | shares compounds with Cl transport mod | AID 1713 | normalised thallium flux (F/F0 slope) at 10 µM | HEK293-KCC2, thallium flux, FluoZin2 fluorescence; hits give high values;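 active = thallium flux slope above the same plate's solvent-only control mean plus 3 SD; inconclusive = the two replicate wells disagree; inactive = no significant difference from solvent-only control wells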
KCC2 bumet counter – thallium flux persisting under bumetanide in KCC2 cells, counter-screen secondary assay. normalized thallium flux at 10 µM. hit rate 49% among 3,700. HEK293-KCC2 + bumetanide/ouabain, thallium flux FluoZin2; hits give high values. shares compounds with Cl transport mod. AID 1714;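 active = thallium entry rate above the same plate's blocked-transporter control wells by more than 3 SD; inconclusive = the two repeat wells disagree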;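 also: raw slope of fluorescence over initial fluorescence between 10 and 20 s after thallium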
KCC2 sec2 – confirmation of human KCC2 transport modulators; shares compounds with Cl transport mod; hit rate 23% among 3,700; normalized thallium flux at 10 µM; HEK293-KCC2, thallium flux FluoZin2 fluorescence; actives lie on both sides; F/F0 rise rate, 10–20 s post-thallium;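 active = thallium flux slope more than 3 SD above or below the plate's solvent-only control mean, mostly below; inconclusive = the two repeat wells disagreed; inactive = no significant shift from solvent-only controls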
HEK counter1 – parental HEK flux effect, counter-screen. thallium flux rate (normalised fluorescence) at 10 µM. hit rate 46% among 3,700. HEK293 parental cells, thallium flux FluoZin2, ouabain; baseline-ratio fluorescence slope, 10–20 s after thallium. shares compounds with Cl transport mod;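 active = thallium flux rate significantly above the same plate's solvent-only control wells, beyond their mean plus 3 SD; inconclusive = the two replicate wells gave conflicting results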
KCC2 retest ouab – confirmation of human KCC2 modulators with ouabain. HEK293-KCC2, thallium flux FluoZin2 fluorescence; bidirectional: low = inhibitor, high = activator. shares compounds with Cl transport mod. hit rate 48% among 3,700. AID 1717. raw Tl+ flux slope (below DMSO = inhibition, above = activation) at 10 µM;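 active = thallium flux slope beyond 3 SD from same-plate DMSO control mean in most replicates, usually higher, sometimes lower; inconclusive = repeat tests gave conflicting results; inactive = no significant difference from controls in most replicates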;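 also: slope of initial-normalized fluorescence between seconds 10 and 20 after thallium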
HEK293 Tl flux2 – acts in parental HEK cells, second KCC2 counter-screen; shares compounds with Cl transport mod; HEK293 parental, thallium flux FluoZin-2 fluorescence slope; thallium flux slope at 10 µM; hit rate 33% among 3,700;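 active = thallium flux slope above the same plate's solvent-control mean plus 3 SD in both duplicate wells; inconclusive = duplicate wells that disagreed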;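 also: run without ouabain in cells lacking the KCC2 cotransporter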
Of the large screens only hits and unclear results are named; the others gave an inactive call (follow-up assays come after a bar, where shown). In the library only some 5.1% were active in any assay of this set; here they are far more common.

CCOC(=O)c1cc2c(nc1NC(=S)Nc1ccccc1)CC(C)(C)OC2	none (no result: ROMK mod)
C=CCn1c(C)cc(C(=O)CSc2nnc(NCc3ccccc3)s2)c1C	Cl transport mod -2.7, RAM network inh 14 | RAM efflux-def inactive | KCC2 secondary inactive | KCC2 bumet counter inactive | KCC2 sec2 inactive | HEK counter1 inconclusive | KCC2 retest ouab inconclusive | HEK293 Tl flux2 inactive
O=C(CNS(=O)(=O)c1c(Cl)cccc1Cl)OCc1csc(-c2ccccc2)n1	Cl transport mod -4.1, RAM network inh 13 | RAM efflux-def inactive | KCC2 secondary inactive | KCC2 bumet counter inactive | KCC2 sec2 0.023 | HEK counter1 inconclusive | KCC2 retest ouab 0.015 | HEK293 Tl flux2 inactive
O=C(CSc1nnc(-c2ccccc2Br)o1)N1CCc2ccccc2C1	Cl transport mod -5.4, RAM network inh 17 (no result: ROMK mod) | RAM efflux-def inactive | KCC2 secondary inactive | KCC2 bumet counter inactive | KCC2 sec2 0.021 | HEK counter1 inconclusive | KCC2 retest ouab 0.011 | HEK293 Tl flux2 inactive
CCOc1ccc2nc(NC(=O)CSc3nc(-c4ccccc4)c(C#N)c(=O)[nH]3)sc2c1	Cl transport mod -3.2, RAM network inh 14 | RAM efflux-def inactive | KCC2 secondary inactive | KCC2 bumet counter inconclusive | KCC2 sec2 inactive | HEK counter1 0.0053 | KCC2 retest ouab inactive | HEK293 Tl flux2 inactive
Cc1ccc(OCc2nc(C#N)c(NCc3ccc4c(c3)OCO4)o2)cc1	RAM network inh 15 (no result: S1P3 antag) | RAM efflux-def inactive | KCC2 secondary inactive | KCC2 bumet counter inconclusive | KCC2 sec2 inconclusive | HEK counter1 inconclusive | KCC2 retest ouab 0.012 | HEK293 Tl flux2 inactive
COc1ccc(NC(=O)C(OC)c2ccccc2)cc1Cl (stereo unspecified)	none
NCc1ccccc1COc1ccccc1	none
O=C(Nc1ccc2oc(-c3ccccc3)nc2c1)c1cccs1	none (no result: S1P3 antag, ROMK mod)
S=c1[nH]nc(C(c2ccccc2)C2CCCCC2)o1 (stereo unspecified)	none (no result: RAM network inh)
O=C1OC(Nc2ccc(F)cc2F)c2ccccc21 (stereo unspecified)	none (no result: Cl transport mod) | KCC2 secondary inactive | KCC2 bumet counter inactive | KCC2 sec2 inactive | HEK counter1 inactive | KCC2 retest ouab inactive | HEK293 Tl flux2 inactive
CCOC(=O)c1ccc(NC(=O)C(=O)NCC2(c3ccc(OC)cc3)CCOCC2)cc1	none (no result: RAM network inh, ROMK mod)
CCC(C(=O)Nc1ccsc1C(=O)OC)c1ccccc1 (stereo unspecified)	Cl transport mod -3.2, RAM network inh 17 | RAM efflux-def inactive | KCC2 secondary inactive | KCC2 bumet counter inactive | KCC2 sec2 inactive | HEK counter1 inconclusive | KCC2 retest ouab inconclusive | HEK293 Tl flux2 inactive
CCOC(=O)c1c(NC(=S)Nc2ccc(OC)cc2)sc2c1CCCCC2	Cl transport mod 4.7, RAM network inh 15 | RAM efflux-def inactive | KCC2 secondary inactive | KCC2 bumet counter 0.011 | KCC2 sec2 inactive | HEK counter1 0.012 | KCC2 retest ouab inactive | HEK293 Tl flux2 inactive
